FLuc inh-1: Photinus pyralis luciferase inhibition; P08659; purified P. pyralis luciferase, luminescence, biochemical; Potency, µM (highest dose often 115 µM), most hits filed as inhibitors; 76,000 compounds, 2.5% hits; AID 1347043; note: % is set by controls: 0 for no effect and ±100 for the full control effect; nearly all actives have a fitted effect of over 65% in size
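Biochemical qHTS: compound (6-point titration) added to 10uM D-luciferin plus 10uM ATP in Tris acetate pH 7.5 buffer with Mg, Tween-20 and BSA, then purified enzyme at 10nM; light output imaged.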
GPT2 inh: blocks human glutamate pyruvate transaminase 2; Q8TD30; Recombinant GPT2, coupled pyruvate oxidase/HRP Amplex Red fluorescence; Potency, µM (doses to about 57.7 µM), inactives show top-dose activity change, negative = inhibition, actives largely listed as inhibitors; 100,000 compounds, 0.25% hits; note: % is set by controls: 0 for no effect and ±100 for the full control effect; nearly all actives have a fitted effect of over 60% in size
Target sequence (Q8TD30 whole entry, looked up): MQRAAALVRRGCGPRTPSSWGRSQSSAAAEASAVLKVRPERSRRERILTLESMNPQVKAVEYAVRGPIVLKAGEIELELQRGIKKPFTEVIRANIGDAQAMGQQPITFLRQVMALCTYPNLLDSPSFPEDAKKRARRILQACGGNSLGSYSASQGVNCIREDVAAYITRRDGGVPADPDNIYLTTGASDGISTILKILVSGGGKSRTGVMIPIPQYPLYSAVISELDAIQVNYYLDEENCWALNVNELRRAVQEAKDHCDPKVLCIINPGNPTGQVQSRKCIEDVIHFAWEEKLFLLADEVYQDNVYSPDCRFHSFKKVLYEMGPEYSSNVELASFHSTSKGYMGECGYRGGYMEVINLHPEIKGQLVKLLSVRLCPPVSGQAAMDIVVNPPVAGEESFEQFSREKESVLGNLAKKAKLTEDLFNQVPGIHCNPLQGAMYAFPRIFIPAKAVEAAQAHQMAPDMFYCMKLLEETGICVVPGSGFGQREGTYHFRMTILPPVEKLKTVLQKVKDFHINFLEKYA
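Fluorescence of coupled pyruvate oxidase/HRP/Amplex Red system (50uM Amplex, 30 min, dark) reports pyruvate formed by GPT2. Enzyme reaction: 10ng/uL GPT2, 2mM L-alanine, 250uM a-KG, 30 min room temperature, pH 7.5; 50uM AOA control.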
hNpr1 antagonist: human Npr1 receptor antagonism | HEK293 hNpr1 GloSensor cGMP, ANP-stimulated luminescence | P16066 | 76,000 compounds, 1.6% hits | Potency, µM (doses to about 46.3 µM), without a hit: at the highest dose activity change, negative = inhibition, hits mostly inhibitors; calls by dose curve; note: % is set by controls: 0 for no effect and ±100 for the full control effect; nearly all actives have a fitted effect of over 60% in size
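HEK293 cells stably expressing human Npr1 and cGMP GloSensor pGS-40F, loaded 2 h with 2% GloSensor reagent, given compound 30 min at room temperature. Luminescence read before and 20 min after 0.1 nM hNppA.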
HEK293 tox: kills HEK 293 cells. HEK 293 viability, ATP luminescence (CellTiter-Glo), 48-72 h. Potency, µM (titrated, usually from 115 µM), for the others: at the highest dose activity change, negative = cytotoxicity, most hits filed as inhibitors. 94,000 compounds, 6.6% hits. AID 1345083; note: % is set by controls: 0 for no effect and ±100 for the full control effect; nearly all actives have a fitted effect of over 60% in size
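Viability of HEK 293 cells, plated at 250 cells/well, was judged by cellular ATP after compound treatment for 48 or 72 hr. Luminescence was imaged 10 min after CellTiter-Glo addition at room temperature.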
3T3 cytotox: kills NIH 3T3 cells | 94,000 compounds, 4.3% hits | NIH 3T3 viability, CellTiter-Glo ATP luminescence, 48-72 h | Potency, µM (highest dose often 96.7 µM), inactives show at the highest dose activity change, negative = cytotoxicity, hits mostly inhibitors; note: % is set by controls: 0 for no effect and ±100 for the full control effect; nearly all actives have a fitted effect of over 55% in size
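NIH 3T3 cells at 400 cells/well received 23 nL of compound by pintool and were incubated 48 or 72 h at 37 °C. Viability was read as ATP-coupled CellTiter-Glo luminescence.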
FLuc SDR no ATP: firefly luciferase binding stabilization, ATP absent; Potency, µM (series often up to 32.7 µM), without a hit: at the top dose activation (signal gain), usual class: activators; Purified FLuc-C-HiBiT, Nano-Glo HiBiT luminescence, no ATP; shares compounds with FLuc inh-1; AID 1963318; 1,300 compounds, 7.8% hits; note: nearly all actives have a fitted effect of over 55% in size
FLuc SDR ATP: binders stabilizing firefly luciferase, plus ATP | shares compounds with FLuc inh-1 | purified FLuc-C-HiBiT + ATP, HiBiT complementation luminescence | Potency, µM (top dose mostly 32.7 µM), inactives show top-dose activation (gain of signal), hits mostly activators | 1,300 compounds, 8.7% hits | AID 1963319;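 note: signal reports ligand binding via conformational change of the enzyme rather than luciferase catalysis; % of control where 0% means no effect; nearly all actives have a fitted effect of over 55% in size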
FLuc inh-2: blocks firefly luciferase enzymatic activity. purified FLuc-C-HiBiT enzyme, luciferin luminescence. shares compounds with FLuc inh-1. 1,300 compounds, 42% hits. Potency, µM (series often up to 32.7 µM), inactives show at the highest dose activity change, negative = inhibition, actives largely listed as inhibitors; note: % is set by controls: 0 for no effect and ±100 for the full control effect; nearly all actives have a fitted effect of over 70% in size
* hit, by the source's call; [ ] = another dose, or the depositor's remark. The list is not random: actives were taken first. Their share in the collection is about 10%. Unless noted, calls come from the whole dose curve; as a rule, active = well fitted curve in the direction sought with a large enough effect; inconclusive = small, poorly fitted or top-dose-only effect, or another doubt; inactive = no such curve, though single readings can be large; an effect the other way counts as inactive or inconclusive. Potency is the fitted concentration of half-maximal effect.

FC(F)(F)c1cc(-c2nc3ccccc3s2)cc(C(F)(F)F)c1 was read as FLuc SDR no ATP 13%, FLuc SDR ATP 12% and FLuc inh-2 inconclusive.
Screening COCCCn1c(=O)c(C(=O)N2CCN(C(=O)c3ccc(Cl)cc3)CC2)nc2cccnc21 returned GPT2 inh inactive, HEK293 tox -8% and 3T3 cytotox -1%.
`Cc1nn(-c2ccccc2)c2c1C(C(C)C)N(C1CCN(C(=O)Nc3ccccc3)C1)C2=O` (configuration not stated) gave HEK293 tox -12% and 3T3 cytotox inconclusive.
`CC(C)c1ccc(NC(=O)C2CCN(C(=O)c3ncn4c3COC(c3ccccc3)C4)CC2)cc1` (configuration not stated) gave FLuc inh-1 2.5µM*, GPT2 inh -7%, hNpr1 antagonist -23%, HEK293 tox 6%, 3T3 cytotox inactive, FLuc SDR no ATP 13%, FLuc SDR ATP inconclusive and FLuc inh-2 3.5µM*.
`CCCCOc1nc(N)c2[nH]c(=O)n(CCCN(CCCN3CCOCC3)Cc3cccc(CC(=O)OC)c3)c2n1` gave FLuc SDR no ATP 12%, FLuc SDR ATP 7% and FLuc inh-2 4%.
Screening COc1cccc(-c2cn3cc(C(=O)NCc4ccccc4F)nc3s2)c1 returned GPT2 inh -3%, HEK293 tox inconclusive and 3T3 cytotox -25%.
For O=C(NC1CCN(C(=O)c2ccc(-c3cccs3)cc2)CC1)C1CCCC1 the results were GPT2 inh inactive, HEK293 tox inconclusive and 3T3 cytotox inconclusive.
`Cn1cc(/C=C2\C(=O)Nc3cccnc32)c2ccccc21` gave FLuc SDR no ATP 17%, FLuc SDR ATP 10% and FLuc inh-2 inconclusive.
Screening O=C(NCc1ccccc1F)C1CCN(C(=O)c2ncn3c2COC(c2ccccc2)C3)CC1 (configuration not stated) returned FLuc inh-1 10µM*, GPT2 inh inactive, hNpr1 antagonist 0%, HEK293 tox 5%, 3T3 cytotox -1%, FLuc SDR no ATP 15%, FLuc SDR ATP inconclusive and FLuc inh-2 3.5µM*.
For COc1ccc(C2Cn3nnc(-c4noc(-c5ccoc5)n4)c3CO2)cc1 (configuration not stated) the results were FLuc inh-1 inactive, GPT2 inh inactive, hNpr1 antagonist inconclusive, HEK293 tox -5% and 3T3 cytotox -8%.
Screening CN1CCOc2c(C(=O)NCCC(N)=O)cc(-c3ccccc3)cc21 returned FLuc inh-1 inactive, GPT2 inh inactive, hNpr1 antagonist 1%[70.6 µM], HEK293 tox 0%[172 µM] and 3T3 cytotox inconclusive.
COc1ccc(/C=C/C(=O)O[C@@H]2[C@@H](O)[C@H](C)O[C@@H](OC3C4C=COC(O[C@@H]5O[C@H](CO)[C@@H](O)[C@H](O)[C@H]5O)C4C4(CO)OC34)[C@@H]2O)cc1OC (some centres not stated) was read as GPT2 inh -6%[17.1 µM].
c1ccc(-c2ccc3ncc(Nc4ccncc4)n3n2)cc1 was read as FLuc inh-1 inactive, GPT2 inh inactive, hNpr1 antagonist -2%[70.6 µM], HEK293 tox inconclusive and 3T3 cytotox inconclusive.
Screening CC1(Cc2ccc3c(c2)OCO3)CCCN(C(=O)N2CCOCC2)C1 (configuration not stated) returned FLuc inh-1 inactive, GPT2 inh -2%, hNpr1 antagonist -7%, HEK293 tox -29% and 3T3 cytotox -17%.
For COc1ccc(C(=O)NC2CCN(c3nccc(Nc4ccccc4F)n3)CC2)cc1 the results were GPT2 inh -7%, HEK293 tox inconclusive and 3T3 cytotox -36%.
Screening CC(C)c1ccc(C(=O)Nc2cccc3cccnc23)cc1 returned FLuc SDR no ATP 18%, FLuc SDR ATP 12% and FLuc inh-2 inconclusive.
For CNC(=O)c1cccc(-c2cnc(Nc3cccnc3OC)c3c2CCO3)c1 the results were FLuc inh-1 3.5µM*, GPT2 inh inactive, hNpr1 antagonist inconclusive, HEK293 tox 28µM*, 3T3 cytotox 45µM*, FLuc SDR no ATP 34%[49.3 µM], FLuc SDR ATP 19%[49.3 µM] and FLuc inh-2 5.1µM*.
Screening CCn1cc(-c2ccc(Cl)cc2)cc1C(=O)O returned FLuc inh-1 inconclusive, GPT2 inh -3%, hNpr1 antagonist 1%, HEK293 tox -9%, 3T3 cytotox -21%, FLuc SDR no ATP 13%, FLuc SDR ATP 11% and FLuc inh-2 -10%.
For O=C(NCCc1ccccc1)N1CCc2nnc(C3CC3)n2CC1 the results were GPT2 inh inactive, HEK293 tox 1% and 3T3 cytotox -9%.
For N#Cc1cccc(C(=O)Nc2ccc3ncnc(N4CCCCC4)c3c2)c1 the results were FLuc inh-1 inactive, GPT2 inh inactive, hNpr1 antagonist -11%, HEK293 tox inconclusive and 3T3 cytotox inconclusive.
COc1ccc(CC(=O)N2CCC(c3n[nH]c(=O)n3-c3ccccc3)CC2)cc1Cl was read as FLuc inh-1 inactive, GPT2 inh inactive, hNpr1 antagonist 10%, HEK293 tox 3% and 3T3 cytotox inconclusive.
`O=C(Nc1cc(F)ccc1Cl)c1cc2n(n1)CC(c1ccc3c(c1)OCO3)OC2` (configuration not stated) gave FLuc inh-1 inconclusive, GPT2 inh inactive, hNpr1 antagonist 2%, HEK293 tox inconclusive and 3T3 cytotox -20%.
For CC(C)C(=O)N1[C@@H]2CC[C@H]1CC(NC(=O)c1ccc(F)cc1)C2 (some centres not stated) the results were GPT2 inh 4%, HEK293 tox inactive and 3T3 cytotox -9%.
For COc1ccc(C(=O)NCc2nnc3c(-c4nc(C(C)C)no4)cccn23)cc1F the results were FLuc inh-1 inactive, GPT2 inh inactive, hNpr1 antagonist -3%, HEK293 tox inactive and 3T3 cytotox 3%.
`O=C(NCc1ccccc1F)c1cc(-c2ccc(Cl)cc2Cl)c2nncn2n1` gave GPT2 inh inactive, HEK293 tox inconclusive and 3T3 cytotox inconclusive.
COc1cccc(NC(=O)Cc2c[nH]c3ncc(-c4ccccc4C)cc23)c1 was read as FLuc inh-1 inactive, GPT2 inh -3%[88.5 µM], hNpr1 antagonist inconclusive, HEK293 tox 71µM* and 3T3 cytotox inconclusive.
Screening O=C1NCCCc2[nH]c(-c3cc(-c4cccc(F)c4)no3)nc21 returned FLuc inh-1 2.8µM*, GPT2 inh inactive, hNpr1 antagonist -29%, HEK293 tox -34%, 3T3 cytotox -29%, FLuc SDR no ATP inconclusive, FLuc SDR ATP inconclusive and FLuc inh-2 7µM*.

Screening results from PubChem.
